High-throughput results from PubChem.
In the library only some 7.4% were active in any assay of this set; here they are far more common.
HEK293 viab – GF-AFC viability counterscreen for inhibitors of alpha-synuclein gene (SNCA) expression. HEK-293-SNCA-luc viability, GF-AFC fluorescence, 24 h. Potency, µM (highest dose often 57.1 µM), inactives show at the highest dose activity change, negative = cytotoxicity, most hits filed as cytotoxic. 0.12% of 150,000 active;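 also: 0% = DMSO-treated cells and -100% = medium-only wells without cells; nearly all actives have a fitted effect of over 30% in size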
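HEK-293-SNCA-luc cells (1500/well) plated 24 h, then exposed 24 h to a dilution series; GF-AFC added 30 min at 37C, fluorescence 405/540 nm; normalised to medium-only and DMSO wells, Hill fit.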
NIH3T3 tox – Cytotoxic Profiling in NIH 3T3 Cell Line of Diverse Libraries Using Quantitative High-Throughput Screening; NIH 3T3 viability, CellTiter-Glo ATP luminescence, 48-72 h; Potency, µM (series often up to 96.7 µM), for inactives: at the highest dose activity change, negative = cytotoxicity, actives largely listed as inhibitors; 4.3% of 94,000 active; AID 1345082, 2018; also: nearly all actives have a fitted effect of over 55% in size
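Luminescent ATP readout (CellTiter-Glo, 10 min RT) after 48 or 72 hr compound exposure of NIH 3T3 cells seeded at 400 cells/well in 1536-well format; quantitative HTS.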
SNCA expr inhib – Primary qHTS assay for inhibitors of alpha-synuclein gene (SNCA) expression | Potency, µM (doses to about 57.2 µM), for the others: at the top dose activity change, negative = inhibition, usual class: inhibitors | HEK-293 SNCA-luciferase knock-in, luminescence, 24 h | 0.17% of 140,000 active | AID 1671194, 2021;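 also: plate controls were DMSO cells for no effect and cell-free wells for full effect; nearly all actives have a fitted effect of over 45% in size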
Luciferase inh – Firefly luciferase inhibition profiling of diverse chemical library using quantitative high-throughput screening | Potency, µM (highest dose often 115 µM), usual class: inhibitors | Luciferin 4-monooxygenase (Photinus pyralis), P08659 | 2.5% of 76,000 active | AID 1347043, 2019 | purified P. pyralis luciferase, luminescence, biochemical; also: nearly all actives have a fitted effect of over 65% in size
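Purified P. pyralis luciferase (10nM final) in 50mM Tris acetate pH 7.5, 10mM Mg acetate, 0.01% Tween-20, 0.05% BSA with 10uM D-luciferin and 10uM ATP. Compounds titrated qHTS. Luminescence imaged on CCD.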
hNpr1 antagonist – Natriuretic polypeptide receptor (hNpr1) antagonism - Primary qHTS | HEK293 hNpr1 GloSensor cGMP, ANP-stimulated luminescence | Potency, µM (titrated, usually from 46.3 µM), inactives show at the highest dose activity change, negative = inhibition, hits mostly inhibitors | Atrial natriuretic peptide receptor 1 (Homo sapiens), P16066 | 1.6% of 76,000 active; calls by dose curve; also: nearly all actives have a fitted effect of over 60% in size
Target sequence (P16066 whole entry, looked up): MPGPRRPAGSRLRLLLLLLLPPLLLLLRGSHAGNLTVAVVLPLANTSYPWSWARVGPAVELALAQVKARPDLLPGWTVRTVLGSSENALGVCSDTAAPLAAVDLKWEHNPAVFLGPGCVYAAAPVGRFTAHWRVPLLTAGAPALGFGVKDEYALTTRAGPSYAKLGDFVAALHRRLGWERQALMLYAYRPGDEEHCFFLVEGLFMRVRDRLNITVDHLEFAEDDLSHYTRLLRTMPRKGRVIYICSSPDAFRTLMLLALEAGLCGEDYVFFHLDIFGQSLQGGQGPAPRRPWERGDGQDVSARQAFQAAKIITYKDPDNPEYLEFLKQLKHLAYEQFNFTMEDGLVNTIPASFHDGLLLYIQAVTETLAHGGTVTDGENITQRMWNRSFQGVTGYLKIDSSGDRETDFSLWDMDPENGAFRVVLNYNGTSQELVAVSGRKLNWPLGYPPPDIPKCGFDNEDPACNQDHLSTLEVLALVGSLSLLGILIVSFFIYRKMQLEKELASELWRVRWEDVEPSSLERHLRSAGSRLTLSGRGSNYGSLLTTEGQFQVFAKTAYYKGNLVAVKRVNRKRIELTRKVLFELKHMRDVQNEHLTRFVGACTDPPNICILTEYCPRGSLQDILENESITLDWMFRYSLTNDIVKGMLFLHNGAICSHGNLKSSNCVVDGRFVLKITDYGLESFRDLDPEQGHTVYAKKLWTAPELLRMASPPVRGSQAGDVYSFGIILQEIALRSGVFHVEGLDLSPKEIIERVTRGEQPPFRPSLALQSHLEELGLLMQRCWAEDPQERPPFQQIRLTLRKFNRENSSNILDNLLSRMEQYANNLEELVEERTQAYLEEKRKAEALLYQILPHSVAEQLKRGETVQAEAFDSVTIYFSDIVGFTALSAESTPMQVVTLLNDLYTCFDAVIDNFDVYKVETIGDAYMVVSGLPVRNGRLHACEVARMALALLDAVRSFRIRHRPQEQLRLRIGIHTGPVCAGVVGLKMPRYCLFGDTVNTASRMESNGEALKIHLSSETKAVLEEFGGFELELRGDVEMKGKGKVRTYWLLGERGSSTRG
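HEK293 cells stably expressing human Npr1 and cGMP GloSensor pGS-40F, loaded 2 h with 2% GloSensor reagent, given compound 30 min at room temperature. Luminescence read before and 20 min after 0.1 nM hNppA.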
HEK293 tox – Cytotoxic Profiling in HEK 293 Cell Line of Diverse Libraries Using Quantitative High-Throughput Screening. AID 1345083, 2018. 6.6% of 94,000 active. Potency, µM (highest dose often 115 µM), for the others: top-dose activity change, negative = cytotoxicity, most hits filed as inhibitors. HEK 293 viability, ATP luminescence (CellTiter-Glo), 48-72 h; also: nearly all actives have a fitted effect of over 60% in size
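HEK 293 cells at 250 cells/well were exposed to compounds by pintool transfer for 48 or 72 hr at 37 degree Celsius, 5% CO2. Viability was read as ATP-coupled luminescence with CellTiter-Glo after 10 min at room temperature.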
* = called active by the depositor; i = inactive; ? = inconclusive; / = no result given; [ ] = dose if it differs, or a comment. Unless noted, calls follow the shape of the dose curve; as a rule, active = well fitted curve in the direction sought with a large enough effect; inconclusive = small, poorly fitted or top-dose-only effect, or another doubt; inactive = no such curve, though single readings can be large; an effect the other way counts as inactive or inconclusive. Unless noted, % is scaled to controls: 0 for no effect and ±100 for the full control effect; potency is read from the fitted curve at half-maximal effect.

SMILES | HEK293 viab | NIH3T3 tox | SNCA expr inhib | Luciferase inh | hNpr1 antagonist | HEK293 tox
Cc1ccc(C(=O)N2CCN(Cc3ccc(=O)n(C)c3)CC2)cc1F | -9.7% | -20.5% | -20.9% | i | 0.4% | -4.7%
CC1CCC2(CC1)NC(=O)N(CC(=O)NC1CCCC1)C2=O (stereo not given) | -5.1% | -12.6% | -5.8% | i | -5.4% | -15.9%
COc1ccc(CCc2nc(-c3nnn4c3COC(c3ccc(OC)cc3)C4)no2)cc1 (stereo not given) | 5.2% | i | -21.6% | i | 17.7% | 7.4%
COc1ccccc1-c1cc(Nc2ccc(N3CCOCC3)cc2)c2onc(C)c2n1 | -21.2%[87.6 µM] | ? | 11.7%[87.6 µM] | i | 2.4%[70.6 µM] | 63.1µM*
COc1ccccc1C(=O)N1CCC2(CC1)CC(=O)Nc1ccccc1O2 | -16.5% | -11.0% | 32.6% | i | -20.0% | 44.7µM*
Cc1ccncc1C(=O)N1CCC(N2C(=O)C(OCC3CC3)C23CCOCC3)CC1 (stereo not given) | ? | -8.7% | 0.8% | i | -5.5% | -1.7%
COc1ccc(OC)c(NC(=O)c2cc3c(N4CCSCC4)nc(C)cn3n2)c1 | 9.3% | -11.1% | 2.8% | i | -1.8% | -23.2%
CCOCC1(C)COc2ccc(C(=O)Nc3cccc(OC)c3)cc2N1 (stereo not given) | -11.8%[87.6 µM] | -30.0%[138 µM] | 13.9%[87.6 µM] | 20µM* | -3.8%[70.6 µM] | ?
COCCn1nc2n(c1=O)CCN(C(=O)c1ccc(OC)nc1OC)CC2 | 4.8% | -3.2% | 17.8% | i | 0.8% | i
Cc1nn(-c2ccc(C(C)C)cc2)c(C)c1[C@@H]1C=C[C@@H](NCc2cccc(C#N)c2)C1 | ? | ? | -24.1%[87.6 µM] | ? | -19.3%[70.6 µM] | 25.1µM*
Cc1noc(C)c1-c1cc2c(cc(C)n2CCN(C)C)c(-c2cccnc2)n1 | -15.1%[87.6 µM] | ? | 67.3%[87.6 µM] | i | -12.8%[70.6 µM] | 70.8µM*
O=C(Nc1ccc(F)cc1)c1ccc2oc(-c3ccncc3)nc2c1 | 0.8%[87.6 µM] | -8.3%[138 µM] | -8.4%[87.6 µM] | / | / | -20.6%[172 µM]
CC(C)(C)CN1CC(NS(=O)(=O)c2cccc(Cl)c2)CC1=O (stereo not given) | 2.4% | ? | -8.1% | i | -12.2% | -25.1%
O=C(Cc1ccccc1Cl)N1CCN(c2cc(-c3ccccc3)[nH]n2)CC1 | -7.9% | ? | 13.4% | i | -3.5% | ?
COc1cccc(CNC(=O)c2cn3cc(-c4cccnc4)sc3n2)c1 | -2.3% | ? | 18.8% | / | / | -30.5%
Cc1ccc(C2Cn3cnc(C(=O)N4CCC(C(=O)NCc5cccs5)CC4)c3CO2)cc1 (stereo not given) | 1.6% | 1.8% | 3.5% | ? | 0.4% | 1.5%
CC(=O)c1cccc(S(=O)(=O)NCCc2csc3nc(-c4ccc(F)cc4)nn23)c1 | 31.6µM* | / | -12.4% | / | / | /
CN1CCCCCC(O)c2cc(C(=O)N3CCCCCC3)ccc21 (stereo not given) | -2.5% | ? | -28.4% | i | -13.7% | ?
CC1(C(=O)NCc2ccc(F)cc2)COCc2cnc(Nc3ccccc3)nc21 (stereo not given) | -17.5%[87.6 µM] | ? | -22.8%[87.6 µM] | i | ? | 79.4µM*
COc1ccc(C(=O)N2CCN(Cc3ccc(=O)n(C)c3)CC2)cc1F | 0.4% | -6.4% | 58.1% | 39.8µM* | 1.9% | -18.9%
CC(=O)N1CCC(NC[C@@H]2C=C(C)[C@H](Cc3nc4ccncc4[nH]3)C[C@H]2C(C)C)CC1 | 0.6%[87.6 µM] | i | 0.8%[87.6 µM] | i | 1.0%[70.6 µM] | -0.3%[172 µM]
Cc1ccc(C2Cn3nnc(C(=O)N4CCC(C(=O)Nc5ccc(F)c(C)c5)CC4)c3CO2)cc1 (stereo not given) | -3.7% | i | 110.1% | ? | -11.9% | 4.7%
COc1ccc(-n2nc(C)c([C@@H]3C=C[C@@H](NCc4ccc(N(C)C)cc4)C3)c2C)cc1 | -26.1%[87.6 µM] | ? | -1.8%[87.6 µM] | 22.4µM* | ? | ?
Cc1nnc2n1CCC(N(C)C(=O)CC1=CCCCC1)CC2 (stereo not given) | 12.4% | -9.5% | -9.0% | i | -6.4% | 4.8%
COc1ccccc1NC(=O)Cn1ccn2nc3c(c2c1=O)CCCCC3 | -24.9% | i | 0.6% | i | -16.3% | 8.8%
SMILES | HEK293 viab | NIH3T3 tox | SNCA expr inhib | Luciferase inh | hNpr1 antagonist | HEK293 tox
CC1=C[C@@H](CNC(=O)C2CCCCC2)[C@H](C(C)C)C[C@H]1CC(=O)N1CCN(c2ccccn2)CC1 | 28.2µM* | ? | ? | i | -17.2% | ?
CN1CCN(c2ccc3ncc(Nc4ccc(Cl)c(C(F)(F)F)c4)n3n2)CC1 | 12.9%[87.6 µM] | ? | ? | i | ? | 79.4µM*
Cc1cc(-c2cc3c(cn2)CN(Cc2ccccc2F)CCN3)ccn1 | -23.5%[87.6 µM] | ? | 79.0%[87.6 µM] | 25.1µM* | -15.6%[70.6 µM] | 70.8µM*
COc1ccc(C2(C(=O)NC3CCCc4c3[nH]c3c(Cl)cccc43)CCOCC2)cc1 (stereo not given) | -21.7% | 22.4µM* | ? | i | ? | 44.7µM*
COc1ccccc1-c1nc2nccc(-c3cc4ccccc4o3)n2n1 | -28.0% | ? | 11.4% | i | -10.3% | 89.1µM*
CCn1ccc(C(=O)N2C[C@@H](Oc3ccccc3)C[C@@H]2C(=O)NCCOC)n1 | 2.4% | i | -13.9% | i | 5.5% | -0.5%
COc1ccc(-n2nc(C)c([C@@H]3C=C[C@@H](NCc4cccc(Cl)c4)C3)c2C)cc1 | ? | 25.1µM* | -1.1%[87.6 µM] | 39.8µM* | ? | 28.2µM*
O=C(NCCCc1ccccc1)c1cc(-c2ccccc2)c2nncn2n1 | -2.1% | ? | 16.4% | / | / | 44.7µM*
CCNc1nccc(N2CCC(CC(=O)N3CCN(c4ccccc4F)CC3)CC2)n1 | ? | 17.8µM* | ? | i | -29.8% | ?
COc1cccc(Nc2ncc3c(n2)C(C)(C(=O)NC2CCOCC2)CC3)c1 (stereo not given) | ? | 39.8µM* | -3.8%[87.6 µM] | i | -5.0%[70.6 µM] | 89.1µM*
O=c1cc(N2CCOCC2)oc2c(-c3cccc(F)c3)nccc12 | -0.1%[87.6 µM] | ? | 7.6%[87.6 µM] | i | 3.6%[70.6 µM] | ?
Cc1cc(CNC(=O)c2ccncc2)c2[nH]c(-c3ccccc3)c(C)c2c1 | -7.9% | 31.6µM* | 36.2% | ? | 11.2µM* | 14.1µM*
CN(C)c1cccc(C(=O)Nc2ncc(-c3cccc(F)c3)c3c2OCC3)c1 | -4.4%[87.6 µM] | ? | ? | i | -11.9%[70.6 µM] | ?
CCC(C)NC(=O)CNC(=O)c1ccc(-c2cccc(C(F)(F)F)c2)cc1 (stereo not given) | -19.5%[12.5 µM] | -24.0% | -12.5% | / | / | 35.5µM*
CSc1ccc(-c2cccc(C(=O)NCC(=O)N3CCN(c4ncccn4)CC3)c2)cc1 | -23.9% | ? | 8.2% | / | / | 22.4µM*
